Measured values taken from the supplement of paper PMC10646978.
± gives the standard deviation.

Experiments:
Conditions in all cases: modulator concentration 10 µM
[1] = test system: RAW-Dual (murine macrophage reporter line); test: NF-kB reporter (SEAP) activity fold change vs agonist alone; higher = enhanced NF-kB activity
Outline: (§1)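 In 384-well plates holding 50 000 RAW-Dual murine macrophage reporter cells per well, compound at 10 μM final was pre-incubated for 1 hour at 37 °C, after which a PRR agonist was added overnight. Supernatant SEAP read with QUANTI-Blue at 620 nm absorbance reported NF-κB, and Lucia luciferase read with QUANTI-Luc luminescence reported IRF. Fold change values come from dividing each reporter signal by the mean of agonist-only control wells on the same plate, averaged over replicate plates with propagated errors.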

[2] = test system: RAW-Dual (murine macrophage reporter line); test: IRF reporter (Lucia luciferase) activity fold change vs agonist alone; higher = enhanced IRF activity
Outline: as §1

[3] = test system: RAW-Dual (murine macrophage reporter line); test: viability score (confluency relative to resting cells, overnight) (fraction); higher = more viable, active = viable (0.7 or more)
Outline: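 In 384-well plates, RAW-Dual macrophages received compound at a final 10 μM overnight. Two confluency masks were then made with IncuCyte software from IncuCyte images of all imaged wells. The viability score is defined as confluency relative to resting cells. Passing the cutoff required both masks to lie above 70% of resting cells.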

[4] = agonist: CpG ODN 1826 0.5 ug/mL

Structure (SMILES)	NF-kB reporter [1, 4]	NF-kB reporter ([1]; agonist: LPS 0.1 ug/mL)	NF-kB reporter ([1]; agonist: MPLA […])	IRF reporter ([2]; agonist: 3'3'-cGAMP 10 ug/mL)	IRF reporter ([2]; agonist: LPS 0.1 ug/mL)	IRF reporter ([2]; agonist: MPLA […])	viability score [3]
COc1ccc(C=NNc2nc(-c3ccccc3)cc(-c3ccc(Br)cc3)n2)c(OC)c1	0.918 ± 0.091	0.94 ± 0.1	1.03 ± 0.12	0.96 ± 0.03	1.08 ± 0.12	1.08 ± 0.17	1.03 (active)
CNCCC[C@]12CC[C@H](c3ccccc31)c1ccccc12 [Prestw-346]	0.726 ± 0.082	0.842 ± 0.063	0.93 ± 0.095	1.12 ± 0.07	1.41 ± 0.14	1.59 ± 0.26	0.962 (active)
Cl.N=C(N)NC(=O)c1nc(Cl)c(N)nc1N	1.2 ± 0.18	1.15 ± 0.22	0.891 ± 0.063	0.984 ± 0.03	1.4 ± 0.25	1.3 ± 0.12	0.988 (active)
Oc1ccc(-c2cnc(-c3ccc(O)cc3)nc2)cc1	0.924 ± 0.22	0.965 ± 0.091	1.42 ± 0.1	0.347 ± 0.017	0.555 ± 0.08	0.591 ± 0.16	0.927 (active)
O=C(CSc1ncnc2c(-c3ccccc3)c[nH]c12)NCc1ccc(Cl)cc1	1.18 ± 0.059	1.13 ± 0.089	0.796 ± 0.035	1.25 ± 0.064	1.18 ± 0.093	1.24 ± 0.26	0.99 (active)
CCOC(=O)C1=C(C)OC(N)=C(C#N)C1c1cc(C)c(OC)cc1C (stereo unspecified)	0.925 ± 0.073	1.01 ± 0.11	0.898 ± 0.056	0.66 ± 0.11	0.987 ± 0.089	0.935 ± 0.17	1 (active)
CCOC(=O)c1ncn2c1CN(C)C(=O)c1cc(F)ccc1-2	1.26 ± 0.22	1.03 ± 0.28	0.975 ± 0.058	0.912 ± 0.029	1.2 ± 0.27	1.16 ± 0.088	0.995 (active)
CCOc1ccccc1NC(=O)Nc1ccc2c(c1)CC(=O)N2CC	1.17 ± 0.083	0.945 ± 0.092	0.998 ± 0.028	0.694 ± 0.037	0.844 ± 0.077	0.797 ± 0.089	0.998 (active)
Cc1ccc(C=CC(=O)O)cc1S(=O)(=O)NCCO	1.04 ± 0.2	0.884 ± 0.075	1.05 ± 0.095	0.988 ± 0.077	1.16 ± 0.2	0.979 ± 0.32	0.984 (active)
COCCCC/C(=N\OCCN)c1ccc(C(F)(F)F)cc1.O=C(O)/C=C\C(=O)O	0.903 ± 0.072	0.902 ± 0.042	1.23 ± 0.15	0.829 ± 0.04	1.42 ± 0.083	1.67 ± 0.14	0.985 (active)
CC(=O)NO	0.863 ± 0.12	0.93 ± 0.071	0.953 ± 0.053	0.834 ± 0.068	0.901 ± 0.15	0.977 ± 0.092	1 (active)
O=c1oc2c3c4c(cc2cc1-c1nnc(-c2ccccc2)o1)CCCN4CCC3	1.01 ± 0.12	1.04 ± 0.1	0.98 ± 0.058	1.02 ± 0.058	1.41 ± 0.17	1.04 ± 0.069	1.01 (active)
CN1C(=O)C(=NNC(=O)COc2cccc(Br)c2)c2ccccc21	0.895 ± 0.06	0.978 ± 0.082	0.896 ± 0.054	0.954 ± 0.033	1.48 ± 0.16	1.16 ± 0.12	1.01 (active)
